Screening data from PubChem BioAssay.
USP17 inh – inhibitors of human USP17 deubiquitinase | purified USP17, Ub-rhodamine cleavage fluorescence, 3 h | inhibition, % at 50 µM | AID 1645855 | 6.5% of 47,000 active
Target sequence (A8MUK1 whole entry, looked up): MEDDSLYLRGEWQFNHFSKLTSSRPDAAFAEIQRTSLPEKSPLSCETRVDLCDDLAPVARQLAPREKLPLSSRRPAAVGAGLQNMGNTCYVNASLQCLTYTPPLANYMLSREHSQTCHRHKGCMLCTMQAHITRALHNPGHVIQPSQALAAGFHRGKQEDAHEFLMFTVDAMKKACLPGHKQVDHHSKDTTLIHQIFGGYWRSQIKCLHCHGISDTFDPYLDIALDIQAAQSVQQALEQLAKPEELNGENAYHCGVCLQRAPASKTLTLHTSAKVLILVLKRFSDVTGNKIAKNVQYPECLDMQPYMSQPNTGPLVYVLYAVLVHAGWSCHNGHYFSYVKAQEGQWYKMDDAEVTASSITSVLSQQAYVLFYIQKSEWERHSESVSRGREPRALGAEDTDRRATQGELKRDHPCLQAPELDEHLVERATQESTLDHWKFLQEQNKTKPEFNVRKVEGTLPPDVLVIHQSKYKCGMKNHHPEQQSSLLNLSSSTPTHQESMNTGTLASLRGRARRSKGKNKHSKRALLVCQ
USP30 inh – inhibitors of human USP30 deubiquitinase. Q70CQ3. purified USP30, Ub-rhodamine cleavage fluorescence. inhibition, % at 25 µM. 5.3% of 47,000 active. AID 1645860
OTUD3 block – blocks human OTUD3 ubiquitin-rhodamine cleavage | Q5T2D3 | purified OTUD3, Ub-rhodamine fluorescence, 2 h | 0.7% of 47,000 active | AID 1645858 | inhibition, % at 25 µM
USP28 inh – blocks human USP28 ubiquitin-rhodamine cleavage. Q96RU2. purified USP28, Ub-rhodamine cleavage fluorescence, 30 min. inhibition, % at 25 µM. 3% of 47,000 active. AID 1645857
* hit, by the source's call; . = no result shown. Rows were chosen to be rich in hits. Some 11% of all compounds tested hit in one or more screens of this group. Cut-off read from the data, not from the text of the source: active = inhibition above about 30%; inactive = the rest.

SMILES	USP17 inh	USP30 inh	OTUD3 block	USP28 inh
O=C(Cn1nc(-c2ccccc2)cc(NC(=O)c2ccccc2)c1=O)Nc1ccc(F)cc1	39.1*	38.7*	23.9	14.0
CC(OC(=O)c1ccc2ncsc2c1)C(=O)Nc1ccc2c(c1)OCO2 (centres undefined)	0.0	3.6	-0.1	-3.5
Cc1cc(-c2cnc(N3CCCCC3)nc2C2CCN(c3cnccn3)CC2)on1	16.8	34.4*	6.3	8.4
O=[N+]([O-])c1cc(S(=O)(=O)Nc2ccccc2)ccc1NCc1ccc(F)cc1	4.7	35.5*	22.7	-35.0
Clc1ccccc1Cn1c(/C=C/c2ccccc2)nc2ccccc21	20.0	-12.1	12.2	22.8
Cn1c(=O)c2c(-c3ccccc3)n(-c3ccc4c(c3)OCCO4)cc2n(C)c1=O	32.2*	-52.3	-16.0	-16.3
CCN(Cc1ccccc1)S(=O)(=O)c1ccc(C(=O)Nc2ccc(S(N)(=O)=O)cc2)cc1	32.6*	-2.6	-9.7	5.4
O=C(CCn1c(=O)c2ccccc2n(Cc2ccc(F)cc2Cl)c1=O)NCc1ccco1	38.2*	15.3	18.6	6.5
O=c1[nH]c(CN2CCOCC2)nc2cc(-c3ccc(Cl)cc3)sc12	16.1	-10.6	8.7	0.3
COc1ccccc1C(=O)n1ccn(S(=O)(=O)c2ccc(C)cc2)c1=O	-2.5	0.5	-0.1	-1.5
CNC(=O)c1c2n(c3ncccc13)CCN(S(=O)(=O)c1ccc(C(C)(C)C)cc1)C2	-23.7	-32.1	-16.2	-15.9
NC(=O)c1nnn(-c2ccc(NC(=O)c3ccc(F)c(F)c3)cc2)n1	63.6*	-0.1	-0.5	-0.1
Cc1sc2nc(C3CC3)n(C3CCN(C(=O)C4CCC4)CC3)c(=O)c2c1C	16.0	39.3*	17.6	21.9
O=C(COc1ccc2ccc(=O)oc2c1)N1CCCc2ccccc21	-15.1	-17.5	-2.5	3.9
O=C(NCCc1ccccn1)c1cc(-c2ccccc2)n[nH]1	-10.6	-16.8	-1.0	0.9
CSc1cccc(NC(=O)CNC(=O)c2cc3ccccc3o2)c1	65.3*	-27.5	-12.4	13.4
COc1ccccc1CC(=O)N(C)C(c1ccccc1)c1ccccc1	27.2	51.9*	35.1*	25.6
COC(=O)C1(Cc2ccc(O)cc2)OC(=O)C(O)=C1c1ccc(O)cc1 (centres undefined)	85.3*	69.7*	77.9*	78.1*
CCOC(=O)c1cc(C(=O)OCC)c(=O)[nH]c1OCC	6.8	-4.3	-1.9	-0.2
Cc1ccc(CNC(=O)[C@H](C)N2C(=O)N3CCc4c([nH]c5ccccc45)[C@@]3(C)C2=O)cc1	-15.0	-4.0	-11.4	-19.8
O=S(=O)(c1ccccc1)N1CCN(c2ccc(-c3cccnc3)nn2)CC1	48.6*	-5.9	-7.1	0.2
Cc1nc(CC(=O)Nc2c(C)cccc2C)cs1	-5.6	-59.6	-6.0	-12.3
Cc1ccc(S(=O)(=O)N(C)c2nc3nc(C)c(Cl)c(C)n3n2)cc1	17.9	3.4	9.7	13.2
CCn1nccc1C1CCCN1C(=O)Nc1ccc(C)cc1Cl (centres undefined)	13.7	17.7	11.0	11.3
Cn1c(NC(=O)c2cccc(Br)c2)c(-c2ccc(Cl)cc2)c(=O)c2ccccc21	40.7*	-37.4	-7.7	-24.4
SMILES	USP17 inh	USP30 inh	OTUD3 block	USP28 inh
Cn1c(SCC(=O)NC2CCCC2)nnc1-c1nc(-c2ccccc2)no1	15.8	24.3	12.4	6.4
Cn1ccc2c(cc(C(=O)NCCC3=CCCCC3)n2C)c1=O	3.4	14.2	15.5	55.3*
O=C(CSc1nnc(CNC(=O)c2ccccc2F)o1)Nc1ccc(OC(F)(F)F)cc1	63.0*	31.9*	-0.9	9.2
O=C(NC1CCCCC1)C1(Cc2cccc(-c3cccnc3)c2)CCOCC1	6.9	23.1	11.7	1.1
O=C(Nc1cccc(C(F)(F)F)c1)c1ccc(-c2nc(-c3ccc(Cl)cc3Cl)cs2)cc1	32.1*	13.6	9.6	-0.1
CCOc1ccc(Oc2ccc(NC(=O)COc3ccc(C(=O)c4ccccc4)cc3)cc2)cc1	7.2	15.8	-5.8	3.2
CC1NC(=O)[C@H]2C[C@H](C(=O)NC3CCCC3)[C@@H]1N2Cc1ccccc1 (some centres undefined)	15.8	18.9	16.5	11.1
O=C(c1ccco1)N1CCN=C1SCc1ccc([N+](=O)[O-])cc1	42.7*	52.8*	12.1	60.9*
C#CCn1c(SCc2c(Cl)cccc2Cl)nc(CCC)c1CCC	14.6	12.0	16.5	15.4
O=C(Nc1cccc(Cl)c1)C1CCN(S(=O)(=O)c2cccc3cccnc23)CC1	-5.9	-25.2	3.5	24.1
COc1ccc(NCc2cc(=O)n3[nH]c(NCc4ccc(C(C)C)cc4)nc3n2)cc1	56.2*	16.3	26.2	20.1
COc1cccc(NC(=O)Nc2ccc(CCc3nc4ccccc4[nH]3)cc2)c1	41.9*	8.3	-4.0	66.2*
Cc1sc2ncnc(SCC(=O)c3cc(C)n(Cc4ccco4)c3C)c2c1C	38.8*	-142.3	5.7	18.8
Cc1ccn2cc(CCNS(=O)(=O)c3cc([N+](=O)[O-])ccc3C)nc2c1	.	20.6	10.0	2.6
N=C1C(c2nc3ccccc3s2)=C(O)CN1Cc1ccc(F)cc1	50.7*	17.7	-1.2	-19.4
O=C(Nc1ccccc1F)c1sccc1Oc1ccc([N+](=O)[O-])cc1F	45.5*	40.1*	17.3	17.2
Cc1ccc2[nH]c(=O)c(CN(CC3CCCO3)S(C)(=O)=O)cc2c1 (centres undefined)	1.9	23.2	7.0	8.1
O=C(Oc1ccc(-c2csnn2)cc1)C1CC1	.	-0.2	-4.3	0.0
Cc1nnc(SCC(=O)Nc2ccc3[nH]c(=O)[nH]c3c2)n1Cc1ccccc1	42.5*	-0.9	4.5	13.6
CN(C)[C@@H]1CN(Cc2cccnc2)C[C@H]1c1cn(C)c2ccccc12	-4.6	-13.8	-9.4	-13.7
CCOC(=O)c1nc(Nc2ccc(OC)c(Cl)c2)c2ccccc2n1	74.5*	49.4*	11.4	16.6
COc1ccc2c(ccn2CC(=O)NC(C)CCc2ccccc2)c1 (centres undefined)	0.5	-15.7	7.1	1.7
COc1ccccc1NC(=O)c1cc(S(=O)(=O)N2CCCC2)ccc1Cl	0.3	-6.6	-1.1	1.7
COc1ncccc1-c1cn[nH]c1-c1ccsc1	-0.1	.	-1.6	.
Cn1c(-c2nnc(SCC(=O)NCCc3ccccc3)o2)cc2ccccc21	42.6*	56.7*	16.6	18.6
O=C(c1ccco1)N1CCC2(CC1)CC1(CO2)Nc2ccccc2-n2cccc21 (centres undefined)	80.5*	-26.4	-1.2	18.5
COc1cc(Cn2nnc3ccccc32)cc(Br)c1O	7.8	-8.0	8.5	38.2*
CC(C)Cn1c(=O)c2cc(C(=O)NCc3ccncc3)nn2c2ccccc21	4.3	-0.9	-6.3	-0.4
CCn1ccc2c(cc(C(=O)Nc3cccc(OC)c3)n2C)c1=O	-4.3	0.4	7.8	83.0*
